High-throughput results (PubChem)
FBW7 act: human FBW7 E3 ligase activation, primary screen; 650,000 tested, 0.13% active; normalized activity (activation), % at 26.1 µM; Q969H0; AID 1259310; AlphaScreen FBW7–phospho-cyclin E peptide binding, activator screen; in the data active = normalized activity above about 1.9%;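 note: purified mutant Fbw7 with reduced substrate affinity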
TEAD-YAP inh: TEAD-YAP interaction inhibition. HEK-TIYL cells, TEAD-Gal4/YAP UAS-luciferase luminescence. AID 1259422. 640,000 tested, 1.4% active. inhibition, % at 9.12 µM; in the data active = inhibition above about 32%
MITF inh: inhibitors of human MITF. AID 1259374. 650,000 tested, 0.91% active. O75030. inhibition, % at 2.6 µM. AlphaScreen MITF homodimerization, bead proximity signal; in the data active = inhibition above about 50%
GPR151 activ: activators of human GPR151; activation, % at 11.2 µM; PathHunter beta-arrestin GPR151 cells, luminescence; Q8TDV0; 650,000 tested, 1% active; in the data active = activation above about 4.9%
Large screens that a line does not name were inactive. This is a sample that favours compounds with a hit; in the whole collection about 3.5% have one here.

O=C(COC(=O)C(Cc1c[nH]c2ccccc12)NC(=O)C12CC3CC(CC(C3)C1)C2)c1ccccc1 (stereo not drawn)	none
CC(C)OCc1cc(CN2CCN(C)CC2)c(O)c2ncccc12	MITF inh 93.5
COC(=O)c1cccc(NC(=O)COc2ccccc2Cl)c1	none
Oc1ccc(CCNc2nc(Nc3nccc4ccccc34)nc3c2ncn3-c2ccsc2)cc1	TEAD-YAP inh 66
COc1ccc(C(=O)Nc2cccc(OC(=O)c3cc(S(=O)(=O)N4CCOCC4)ccc3Cl)c2)cc1	TEAD-YAP inh 55
CCc1ccc(OCCN2CCNCC2)cc1	none
CN(C)c1ccc(C(O)Cc2nc3ccccc3n2C)cc1 (stereo not drawn)	TEAD-YAP inh 95
Cc1nn(C)cc1C(=O)N1CCCc2ccccc21	none
CCC(=O)NC(c1ccc2c(c1)OCO2)c1cc(Cl)c2cccnc2c1O (stereo not drawn)	none
N#Cc1cc2c(nc1SCC(=O)Nc1ccccc1)CCCC2	none
Cn1c(=O)c2c(nc(SCC(=O)NC(C)(C)C)n2Cc2ccc(F)cc2)n(C)c1=O	none
Clc1ccccc1CN1CCC(N2CCCCC2)CC1	none
c1ccc(CCNc2ccc3ncc(-c4ccc(N5CCOCC5)cc4)n3n2)nc1	TEAD-YAP inh 47
Cc1cc(Br)ccc1N1C(=O)/C(=C/c2ccc(Br)cc2)C=C1c1ccccc1	none
Cc1ccc(/C=N/Nc2nnc(Cc3ccccc3)c(=O)[nH]2)o1	none
CC(C)(c1ccccc1)c1ccc(OCC(O)CN2CCCCC2)cc1 (stereo not drawn)	none
CC(C)n1cnc2c(NCCc3ccc(O)cc3)nc(N3CCCC3CO)nc21 (stereo not drawn)	none
O=C1N(Cc2ccc(F)cc2)CCN1c1ccc(C(F)(F)F)cn1	none
COc1ccc(C(c2ccc3cccnc3c2O)N2CCOCC2)cc1 (stereo not drawn)	TEAD-YAP inh 80
O=S(=O)(NCC1(CO)CC1)c1ccc(F)c(Cl)c1	none
Cc1cc(SCC(=O)Nc2ccccc2[N+](=O)[O-])nc(=O)[nH]1	none
C=CCNC(=S)NNC(=O)c1ccccc1OCCC	none
Cc1nn(-c2ccccc2)c2c1C(c1ccccc1Cl)C(C#N)=C(N)O2 (stereo not drawn)	none
COc1ccc(-n2ncc3c(Nc4cccc(OC)c4)ncnc32)cc1	TEAD-YAP inh 45.9
CCOc1cccc(C(Nc2cccc(C)n2)c2ccc3ccc(C)nc3c2O)c1 (stereo not drawn)	none
COc1ccc(CCNC(=O)c2ccc3c(c2)CC(c2nc4ccc(-c5ccnc(N)n5)cc4[nH]2)CO3)cc1 (stereo not drawn)	FBW7 act 5.8, TEAD-YAP inh 41
CC(=O)NC(c1ccc2ccccc2c1)c1ccc2cccnc2c1O (stereo not drawn)	TEAD-YAP inh 80
O=C(Nc1ccccc1Br)c1cc([N+](=O)[O-])ccc1N1CCOCC1	TEAD-YAP inh 50
O=C(NCCCN1CCN(Cc2ccccc2)CC1)c1csc2c1CCCC2	none
CC(=O)N[C@H]1[C@H](Oc2ccc(C)c(C)c2)O[C@H](CO)[C@@H](O)[C@@H]1O	none
COc1cc(C2C(C#N)=C(N)N(c3ccc(Br)cc3)C3=C2C(=O)CC(C)(C)C3)cc(OC)c1OC (stereo not drawn)	TEAD-YAP inh 41
Nc1c(C(=O)N2CCOCC2)sc2nc(-c3ccccc3)cc(C(F)(F)F)c12	FBW7 act 2.8
Cc1ccc(S(=O)(=O)Nc2ccccc2C(=O)Nc2nc(-c3ccc(Br)cc3)cs2)cc1	TEAD-YAP inh 38
CC(NC(=O)c1ccc(Cl)nc1)c1nc(-c2ccncc2)n[nH]1 (stereo not drawn)	none
O=C1CCCN1Cc1cc(Cl)c2cccnc2c1O	MITF inh 64
Cc1ccn2cc(-c3ccccc3)nc2c1	TEAD-YAP inh 77.5
CCCCCCCCNC(=O)c1ccc([N+](=O)[O-])o1	TEAD-YAP inh 35
Fc1ccc(-n2ncc3c(Oc4ccc(Cl)cc4)ncnc32)cc1	TEAD-YAP inh 42.2
O=C(CCl)N(Cc1cccs1)c1ccc2c(c1)OCCO2	TEAD-YAP inh 37
COc1ccc(C(c2c(NC(=O)c3ccco3)sc(C)c2C)N2CCC(C)CC2)cc1 (stereo not drawn)	none
COc1ccccc1-c1cc2nc(C)c(CCC(=O)NC3CCCC3)c(C)n2n1	none
NC(=O)c1ccc(-c2nc(Nc3ccc(N4CCOCC4)cc3)c3ncn(Cc4ccc(C(F)(F)F)cc4)c3n2)cc1	none
FC(F)(F)c1cccc(CNc2nc(Nc3cccnc3)nc3c2ncn3-c2ccccc2)c1	TEAD-YAP inh 46.2
NC(=O)C1(N2CCCCC2)CCN(c2nc(-c3ccc(Cl)cc3Cl)cs2)CC1	none
Cc1cccc(NC(=O)CSc2nc3c(c(=O)n2C)SCC3)c1C	TEAD-YAP inh 37.1
OCCNc1nc(-c2csc3ccccc23)nc2c1ncn2-c1ccsc1	TEAD-YAP inh 44
COc1cc(CNC(=O)Cn2nc(C(F)(F)F)c(Br)c2C)cc(OC)c1	none
Fc1ccc(-n2ncc3c(N4CCOCC4)ncnc32)cc1	TEAD-YAP inh 76.9
Cc1cc(C(=O)N/N=C/c2ccc([N+](=O)[O-])o2)n[nH]1	TEAD-YAP inh 32.0
CC1CCCN(c2ncnc3c(-c4ccccc4)nsc23)C1 (stereo not drawn)	TEAD-YAP inh 80
Cc1ccc(-c2nc(CSCC(=O)O)c(C)o2)cc1	TEAD-YAP inh 80.9
O=C(Nc1cccc2ccccc12)c1cc(Cl)ccc1O	TEAD-YAP inh 64
O=C(Oc1ccc(N2C(=O)c3ccc([N+](=O)[O-])cc3C2=O)cc1)c1ccco1	none
O=C(O)c1ccc(NCc2ccc(Cl)cc2)c([N+](=O)[O-])c1	TEAD-YAP inh 37.9
NC1=NC(=O)/C(=C/c2cc(O)ccc2Cl)S1	TEAD-YAP inh 39
COc1ccc(N(C(C)C(=O)NCc2ccc(Cl)cc2)S(C)(=O)=O)cc1 (stereo not drawn)	none
O=C(CCS(=O)(=O)c1ccc(Br)cc1)Nc1ccc(F)cc1Cl	none
Cc1nc2sccn2c1-c1csc(Nc2cccc(O)c2)n1	TEAD-YAP inh 37.2
CNC(=O)c1ccccc1Nc1cc(Nc2ccc(C(=O)N(C)C)cc2OC)ncc1C(F)(F)F	TEAD-YAP inh 57.1
Fc1cc(-c2nc(Nc3cccc(CN4CCCC4)c3)ncc2F)cc(N2CCOCC2)c1	TEAD-YAP inh 93
Nc1cccc(-c2nc(NCCCN3CCCC3=O)c3ncn(-c4ccsc4)c3n2)c1	TEAD-YAP inh 62
Clc1c(OCCN2CCOCC2)ccc2ccccc12	none
CC[n+]1c(/C=C/c2ccc(OC)c(OC)c2)ccc2ccccc21	TEAD-YAP inh 58.8
COc1cccc(-c2cc3nc(C4CCCNC4)cc(N)n3n2)c1 (stereo not drawn)	TEAD-YAP inh 36.8
COc1cc(OC)c(OC)cc1CNc1nc(C)c(-c2ccn(CCO)n2)s1	TEAD-YAP inh 37
COc1ccc(Br)cc1CN(C)CCc1ccccn1	none
Cc1ccsc1C(=O)Nc1nc2ccc(S(C)(=O)=O)cc2s1	TEAD-YAP inh 62.2
